Jurkat NFkB inh – lowers PMA/ionomycin-induced NF-kB signal in Jurkat cells | PMA/ionomycin-induced NF-kB luciferase reporter, luminescence | inhibition, % at 4 µM | hit rate 0.53% among 330,000; in the data active = inhibition above about 50%
Mdm2 MdmX PPI – human Mdm2/MdmX binding inhibition; O15151+Q00987; SaOS-2 split-luciferase Mdm2/MdmX complementation, luminescence; inhibition, % at 8 µM; hit rate 3% among 330,000;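 active = inhibition of at least 50% at 8 µM in the primary screen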
Gli-Sufu block – antagonists of Gli-Sufu signaling; Sufu-KO-LIGHT fibroblasts, Gli luciferase reporter luminescence; inhibition, % at 5 µM; hit rate 0.74% among 340,000;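 active = inhibition above about 55%, limit read from the data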;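 also: 0% = DMSO-treated cells and 100% = wells with medium but no cells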
697 NFkB inh – inhibitors of the PMA/ionomycin-induced NF-kB reporter in 697 B cells; hit rate 0.33% among 330,000; inhibition, % at 4 µM; AID 435022; 697 B-cell NF-kB luciferase reporter, 16 h; in the data active = inhibition above about 35%
Shn3 3UTR inh – inhibitors of Schnurri-3 3'UTR reporter in osteoblasts | hit rate 0.52% among 360,000 | inhibition, % at 12.5 µM | Clone20 osteoblast Shn3 3'UTR firefly luciferase, 24 h | AID 588674;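 active = mean inhibition of at least 75% with every replicate also reaching 75%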;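 also: 0% = median of neutral control wells and 100% = pilot-screen positive control compound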
Mdm2-MdmX conf – confirmation of human Mdm2/MdmX interaction inhibitors; shares compounds with Mdm2 MdmX PPI; Mdm2-MdmX binding, luminescent assay; hit rate 55% among 10,000; AID 489028; inhibition, % at 8 µM; in the data active = inhibition above about 40%
Full FLuc ctr – counter-screen for Mdm2/MdmX inhibitors: full-length luciferase; shares compounds with Mdm2 MdmX PPI; SaOS-2 full-length luciferase counterscreen, luminescence; inhibition, % at 8 µM; hit rate 77% among 6,200;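 active = mean inhibition at 8 µM reaching about 37%, which flags the compound as non-specific, limit read from the data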;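 also: p53-null SaOS-2 cells with luciferase driven by a doxycycline-inducible promoter; compound on cells about two nights before reading with doxycycline added after day one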
Active calls of the source: *; / = not tested or not shown. This is a sample that favours compounds with a hit; in the whole collection about 3.8% have one here.

SMILES	Jurkat NFkB inh	Mdm2 MdmX PPI	Gli-Sufu block	697 NFkB inh	Shn3 3UTR inh	Mdm2-MdmX conf	Full FLuc ctr
O=C(NCC1COc2ccccc2O1)c1ccc(NC(=O)C(c2ccccc2)c2ccccc2)cc1 (centres undefined)	-4.8	62.9*	10.3	-24.1	34.9	45.3*	55.4*
COc1ccc(Cl)cc1NC(=O)CCN1CCN(c2ccccc2C)CC1	25.0	7.3	6.1	0.6	7.3	/	/
O=C(NCc1ccc2c(c1)OCO2)c1ccc(Cl)c(S(=O)(=O)NCc2ccccc2)c1	-1.6	-14.2	-1.8	2.4	3.5	/	/
CC(=O)N(C(C)=O)n1c(C)nc2sc3c(c2c1=O)CCCC3	16.7	72.5*	-3.7	17.1	14.7	79.5*	45.5*
COc1ccc(CC2(CO)COc3ccccc3C2=O)cc1 (centres undefined)	33.7	51.3*	-6.7	-10.8	14.0	39.2	85.0*
CCOc1ccc(C(=O)N[C@H](C(=O)Nc2cccc(S(=O)(=O)N3CCCCC3)c2)C(C)C)cc1	25.5	50.7*	-5.2	11.6	19.1	31.7	/
CNC(=O)c1c(NC(=O)C2=COCCO2)sc2c1CCN(C(=O)OC)C2	10.1	17.6	-0.9	13.6	0.3	/	/
O=C(CCCOc1ccc(Cl)cc1Cl)N/N=C/c1cccc([N+](=O)[O-])c1	11.4	-19.5	3.9	-5.6	9.3	/	/
COc1ccc(N2CCN(C(=O)COc3ccc4c(C)c(C)c(=O)oc4c3C)CC2)cc1	1.1	53.3*	13.9	-12.1	-5.9	20.0	/
O=C(CN1c2ccccc2Sc2ccccc21)NNC(=O)Nc1ccc(Cl)cc1	15.1	54.1*	-7.5	7.2	-1.4	35.7	53.7*
O=C(NCc1ccco1)/C(=C/c1cccc(C(F)(F)F)c1)c1nc2ccccc2[nH]1	0.7	82.7*	10.9	1.3	-19.1	83.6*	37.9*
Cc1cc(/C=N/Nc2ncnc(N)c2[N+](=O)[O-])c(C)n1-c1ccccc1	39.0	64.7*	53.7	-50.0	53.3	70.5*	53.7*
CCN(C(=O)CCc1nnc2ccc(NCc3ccco3)nn12)c1ccccc1	9.6	17.9	-12.6	-33.3	-8.7	/	/
Nn1c(SCC(=O)Nc2cccnc2Cl)nnc1-c1ccccc1	-2.8	12.4	-12.2	7.2	-17.8	/	/
C/C(=N/NC(=O)c1cccs1)c1ccc(NC(=O)COc2ccc(Cl)cc2Cl)cc1	-3.7	75.0*	-4.5	-7.5	24.2	11.2	/
CCOC(=O)N1C(=O)[C@](c2ccc(Cl)cc2)(C(C)C)N1C(=O)OCC	14.6	79.9*	-4.1	-2.2	-6.6	43.7*	49.5*
COc1cccc(C(=O)Nc2ncc3c(n2)CC(c2ccc(OC)cc2OC)CC3=O)c1 (centres undefined)	48.7	59.4*	-8.1	-33.3	-0.4	51.0*	56.7*
CCN1CCN(CCCNC(=O)c2ccc3c(Cl)c4c(nc3c2)CCCC4)CC1	2.1	73.2*	/	-24.1	-0.9	46.4*	43.5*
O=S(=O)(Nc1ccc(-n2cnnn2)cc1)c1ccc(Cl)s1	3.7	-6.5	-1.2	-1.3	-11.8	/	/
O=C(O)c1ccc(CN2C[C@@H](CO)O[C@@H](n3cnc4c(NCc5ccco5)ncnc43)C2)cc1	/	/	/	/	-18.0	/	/
COC(=O)c1cc(=O)n(Cc2ccc3c(c2)OCO3)c(=Nc2ccc(F)c(Cl)c2)s1	23.8	61.8*	10.7	30.6	60.7	38.9	102.5*
Cc1onc(-c2ccccc2)c1-c1nnc(-c2ccccc2C(F)(F)F)o1	-5.6	25.9	1.4	6.6	9.1	/	/
CSc1cccc(N2CC(C(=O)N(Cc3nnc(-c4ccccc4Cl)o3)C3CC3)CC2=O)c1 (centres undefined)	15.8	27.5	11.2	-7.6	22.8	/	/
C#CCn1c(C)cc(C)c(S(=O)(=O)c2ccccc2)c1=O	-19.6	-49.3	-39.6	-27.5	-55.9	/	/
COc1c2c(c(OC)c3ccccc13)[C@@]1(OC2)O[C@H](CCO)C[C@H](O)[C@H]1O	/	/	/	/	-11.6	/	/
SMILES	Jurkat NFkB inh	Mdm2 MdmX PPI	Gli-Sufu block	697 NFkB inh	Shn3 3UTR inh	Mdm2-MdmX conf	Full FLuc ctr
CCN1CCN(c2ncc(C(=O)Nc3cc(Cl)ccc3OC)c3ccccc23)CC1	18.9	54.2*	24.3	-9.4	-0.4	2.5	/
O=C(N/N=C/c1cccn1-c1ccc(O)cc1)c1cccc2ccccc12	-2.5	64.1*	-3.0	21.6	-4.0	1.2	/
O=C(CSc1ccccc1F)Nc1ccc2c(c1)OCO2	-80.2	-7.8	2.1	3.6	-44.4	/	/
COc1ccc(/C(N)=N/OC(=O)CC2CCCCC2)cc1OC	-31.4	67.1*	3.2	-2.0	-14.2	14.9	/
COCCNC(=S)N1CCN(Cc2cccc(OC)c2)CC1	13.5	16.0	4.7	-0.4	-56.8	/	/
COCCCNC(=O)c1ccc2c(=O)n(Cc3ccc(Cl)cc3)c(=S)[nH]c2c1	6.9	31.1	34.9	-16.9	-3.0	/	/
CN(C)S(=O)(=O)c1ccc(Cl)c(NC(=O)CSc2nc3c(cc2C#N)C(=O)CC(C)(C)C3)c1	-1.7	13.4	9.2	14.1	21.8	/	/
Cc1nn(-c2ccccc2)c(C)c1-c1nnc(-c2c(C)nn(-c3ccccc3)c2C)o1	-3.6	56.0*	6.4	-6.1	-0.6	5.1	/
Cn1c(=O)c2[nH]c(Cc3cccc4ccccc34)nc2n(C)c1=O	/	/	12.0	/	26.0	/	/
Cc1cccc(OCCN2C(=O)C(=O)c3cc(C)ccc32)c1	6.2	68.6*	24.4	2.1	19.0	61.6*	89.6*
CCCCCCN(C(=O)CCCCCN1C(=O)NC(c2ccc(C(C)(C)C)cc2)C(C(=O)OCc2ccccc2)=C1C)C(C(=O)NCCCC)c1ccc(OCC(=O)OC)c(C(=O)OC)c1 (centres undefined)	11.6	77.0*	/	1.7	/	4.8	/
Cc1cc2c(cc3c(=O)n(CC(=O)NCCCN4CC(C)CC(C)C4)ncn32)s1 (centres undefined)	-13.5	-1.5	34.4	-13.9	8.7	/	/
O=C(CN1CCSC1=O)Nc1ccc(N2CCOCC2)cc1	-6.9	14.6	-20.7	5.7	-22.9	/	/
CC1(c2ccc(OC(F)F)cc2)NC(=O)N(CC(=O)Nc2cccnc2Cl)C1=O (centres undefined)	5.5	17.3	-7.4	-4.1	5.2	/	/
CCc1ccc(NC(=O)C2=CC(c3cccs3)=NS(=O)(=O)N2C)cc1	-6.0	71.6*	2.9	-16.6	10.7	57.4*	44.2*
Cc1ccc(N=Nc2ccc(O)c3ncccc23)cc1C	25.1	78.2*	-50.5	-93.1	54.4	87.5*	25.6
CC(C)C(=O)NC(c1cccc([N+](=O)[O-])c1)c1ccc2cccnc2c1O (centres undefined)	35.0	81.1*	73.9*	-31.7	89.2*	90.2*	52.0*
COC(=O)N/N=C/c1cc(N=Nc2ccccc2Cl)ccc1O	4.3	16.9	-44.0	-4.4	-61.3	/	/

Compound activity deposited in PubChem BioAssay by several laboratories.
